We go through 23 compounds from PubChem BioAssay AID1347420 (Sanford-Burnham Center for Chemical Genomics, 2020).

Out of some 1,300 compounds screened, about 980 (75%) were called active. Roughly 4% stayed inconclusive and do not appear here. The list shows a part of the results.

One may read the inhibition as the relative decrease from the control value, in per cent.

The target of this assay is Sulfhydryl oxidase 1 (Homo sapiens) (UniProt O00391). As to the kind of experiment: QSOX1 enzyme inhibitors, primary screen, biochemical, HyperBlu H2O2 luminescence, HTS (AID 1347420). Further: values above 100% were filed as inconclusive. The note with it: recombinant QSOX1, HyperBlu H2O2 luminescence, at 12.5 µM, stronger effect = higher value; active = any value above zero unless noted.
Sulfhydryl oxidase 1 (Homo sapiens), sequence (O00391 whole entry, looked up): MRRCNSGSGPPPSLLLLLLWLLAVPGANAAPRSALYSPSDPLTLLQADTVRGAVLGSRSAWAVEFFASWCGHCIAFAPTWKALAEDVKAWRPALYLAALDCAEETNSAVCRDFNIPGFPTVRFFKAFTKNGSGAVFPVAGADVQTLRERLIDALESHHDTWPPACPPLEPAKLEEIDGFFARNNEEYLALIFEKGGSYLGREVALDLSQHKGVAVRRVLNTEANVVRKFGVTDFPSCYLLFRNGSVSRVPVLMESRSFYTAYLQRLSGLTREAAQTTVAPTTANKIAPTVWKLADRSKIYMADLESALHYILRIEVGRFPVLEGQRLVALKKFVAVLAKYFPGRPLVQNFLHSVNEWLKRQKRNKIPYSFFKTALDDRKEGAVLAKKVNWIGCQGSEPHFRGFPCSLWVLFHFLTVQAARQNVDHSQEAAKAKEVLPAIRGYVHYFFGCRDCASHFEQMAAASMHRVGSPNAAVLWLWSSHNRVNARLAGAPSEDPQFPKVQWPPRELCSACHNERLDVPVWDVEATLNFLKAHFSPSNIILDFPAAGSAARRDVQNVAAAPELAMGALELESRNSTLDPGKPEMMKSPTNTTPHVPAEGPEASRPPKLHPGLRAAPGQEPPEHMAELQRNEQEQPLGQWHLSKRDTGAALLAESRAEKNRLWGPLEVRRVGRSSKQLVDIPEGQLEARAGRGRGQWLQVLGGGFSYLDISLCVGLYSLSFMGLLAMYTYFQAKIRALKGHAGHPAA
On to `CN1C2CCC1CC(OC(=O)c1cc(Cl)cc(Cl)c1)C2` (stereo not drawn), for which the inhibition was 5.4% (active). For `CC(=O)[C@H]1CCC2C3CC[C@H]4C[C@H](O)CC[C@]4(C)C3CC[C@@]21C` (stereo partly drawn), the inhibition is 4.6% [setting not given] (active). Take `CC(=O)c1c(O)c(C)c(O)c(Cc2c(O)c3c(c(C(=O)/C=C/c4ccccc4)c2O)OC(C)(C)C=C3)c1O`: the inhibition was 59.1% (active). Take `CC(=O)[C@H]1CC[C@H]2[C@@H]3CC[C@H]4C[C@H](O)CC[C@]4(C)[C@H]3C(=O)C[C@]12C`: the inhibition is 5% [setting not given] (active). `NCCCP(=O)(O)O`: the inhibition was -9.2% (inactive). The value for `O=C(N[C@H]1CN2CCC1CC2)c1ccc(Cl)cc1` was 8.6% (active); that for `CCCN1CCC[C@H](c2cccc(O)c2)C1` was 10.7% (active). For the compound `CC(=O)NBr`, the inhibition was 9.5% (active).

`c1ccc2cc(CC3=NCCN3)ccc2c1`: the inhibition was 11% [setting not given] (active). `Cc1[nH]c2ccc(O)cc2c1CCN`: the inhibition was 79.3% [setting not given] (active). The value for `CCCCCCC(C)(C)c1ccc([C@@H]2C[C@H](O)CC[C@H]2CCCO)c(O)c1` was 3.2% [setting not given] (active); that for `Cc1cccc(C)c1NC(=O)CN1CCCC1=O` was 13.4% [setting not given] (active). As for `C[C@@H]1O[C@@H](O[C@H]2C[C@@H](O)[C@]3(CO)[C@@H]4C(CC[C@]3(O)C2)[C@@]2(O)CC[C@H](C3COC(=O)C3)[C@@]2(C)C[C@H]4O)[C@H](O)[C@H](O)[C@H]1O` (stereo partly drawn), the inhibition is 24.8% (active).

Regarding `NCCc1c[nH]c2ccc(O)cc12`, the inhibition is 80.8% (active).

Take `CCC1(C2=NCCN2)Cc2ccccc2O1` (stereo not drawn): the inhibition is 0.3% (active). Consider `COc1ccc2c(c1)c(CCN1CCOCC1)c(C)n2C(=O)c1cccc(Cl)c1Cl`, for which the inhibition is -15.7% (inactive). Take `NCC(O)c1ccc(O)cc1` (stereo not drawn): the inhibition was 20.3% [setting not given] (active). The value for `CP(=O)(O)C1=CCNCC1` was -0.7% (inactive); that for `Cc1o[nH]c(=O)c1CC(N)C(=O)O` (stereo not drawn) was 11.9% (active); that for `c1ccc2c(N3CCNCC3)cccc2c1` was 3% (active). Turning to `CN1CC[C@@]2(C)c3cc(OC(=O)Nc4ccccc4)ccc3N(C)[C@@H]12`, the inhibition is 41.8% (active). As to `C[C@@H]1O[C@@H](O[C@H]2C[C@@H](O)[C@]3(CO)[C@H]4[C@H](O)C[C@]5(C)[C@@H](C6=CC(=O)OC6)CC[C@]5(O)[C@@H]4CC[C@]3(O)C2)[C@H](O)[C@H](O)[C@H]1O`, the inhibition was 2.5% [setting not given] (active). As for `CCCn1c(C)c(C(=O)c2ccc3ccccc3c2)c2ccccc21`, the inhibition was -8.8% [setting not given] (inactive).
